Reference: PubChem BioAssay

Biological target: Fibroblast growth factor 2 (Homo sapiens) (UniProt P09038)
Test: FGF2 binders on small-molecule microarrays, primary screen, biochemical, small-molecule microarray, 635/667 nm fluorescence (AID 1133)
Conditions: small-molecule microarray binding, FGF2, fluorescence 635/667; higher = more signal

Sequence of Fibroblast growth factor 2 (Homo sapiens) (P09038 whole entry, looked up): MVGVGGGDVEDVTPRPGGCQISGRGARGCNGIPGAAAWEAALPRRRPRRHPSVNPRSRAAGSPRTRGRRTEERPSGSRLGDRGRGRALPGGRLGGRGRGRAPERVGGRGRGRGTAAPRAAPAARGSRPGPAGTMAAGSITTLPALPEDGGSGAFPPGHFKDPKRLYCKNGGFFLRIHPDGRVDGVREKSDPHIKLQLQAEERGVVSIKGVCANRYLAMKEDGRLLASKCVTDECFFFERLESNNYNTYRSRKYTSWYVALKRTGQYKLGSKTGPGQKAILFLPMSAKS

| SMILES | composite z-score |
| --- | --- |
| CCC#CCN(Cc1ccccc1Br)[C@H](/C=C/C1CC1)[C@@H](O)Cc1ccccc1 | -0.984 |
| CCCCN1CC=CC23O[C@@H]4/C=C\CCCOC(=O)C4[C@H]2C(=O)N(CCO)[C@@H]3C1=O (some centres undefined) | -1.33 |
| C=CCNC(=O)[C@@H]1[C@H]2C(=O)O[C@H](c3ccccc3)[C@H](c3ccccc3)N2[C@H](c2ccccc2OCCO)[C@@]12C(=O)N(C(=O)OCCOC)c1ccc(C#CC3(O)CCCCCC3)cc12 | 0.924 |
| O=C(C1N=C(c2ccc(OCCCO)cc2)N(c2ccccc2)O1)N1CCCCC1 (centres undefined) | 0.423 |
| CN(C)CCCCCCNC(=O)[C@@H]1C[C@@H]2C(=O)N3CCC[C@H]3C(=O)N2[C@@H]1c1cccc(OCCO)c1 | 1.58 |
| COC(=O)[C@@]1(Cc2ccccc2)[C@H]2c3cc(C(=O)N(C)C)n(Cc4ccc(C)o4)c3C[C@H]2CN1C(=O)c1ccccc1 | 0.188 |
| O[C@@H](Cc1ccccc1)[C@@H](/C=C/C1CC1)N(CC#Cc1ccccc1)Cc1ccccc1Br | -1.71 |
| COCC(=C=CC[C@H](O)c1ccc(OCCO)cc1)CCO | 1.06 |
| NCCCCCNC(=O)[C@H]1C[C@H]2C(=O)N3CCC[C@H]3C(=O)N2[C@H]1c1cccc(OCCO)c1 | -0.146 |
| CCCC[C@@H]1C[C@H]1[C@@H](NC(=O)c1cccs1)c1ccccc1C(F)(F)F | 0.28 |
| CCOC(=O)C[C@H]1[C@H](OC(=O)Cc2ccc3c(c2)OCO3)[C@@H](NC(=O)C2CCCCC2)c2cc(OCCCO)ccc2N1C(=O)c1ccccc1 | 0.0099 |
| COc1cc(C(O)C2C=CC3C(=O)N(C)C(=O)C3N2Nc2ccccc2)cc(OC)c1OC (centres undefined) | -0.397 |
| COc1ccc([Si](C)(C)[C@@H]2[C@@H](CC(=O)N3Cc4ccccc4C[C@H]3CO)O[C@]3(C(=O)N(Cc4ccc(N5C(=O)c6cccc7cccc5c67)cc4)c4ccccc43)[C@H]2C)cc1 | 1.59 |
| C=CCC(OC(C)=O)[C@@H]1[C@@H](N(Cc2ccc(-c3cccc(C(F)(F)F)c3)o2)C(=O)c2ccc(-c3ccccc3)cc2)c2cc(OCCCO)ccc2N1C(=O)Cc1ccc2ccccc2c1 (some centres undefined) | -0.482 |
| C=CCNC(=O)[C@H]1[C@@H]2C(=O)O[C@@H](c3ccccc3)[C@@H](c3ccccc3)N2[C@@H](c2ccccc2OCCO)[C@]12C(=O)N(C(=O)OCCOC)c1ccc(C#CC3(O)CCCCCC3)cc12 | 0.226 |
| COc1ccc([Si](C)(C)[C@@H]2[C@@H](CCO)O[C@]3(C(=O)N(Cc4cccc(NC(=O)[C@H](C)O)c4)c4ccccc43)[C@H]2C)cc1 | 0.957 |
| CCCCC[C@H]1OC[C@@]23C=C(Br)[C@@H](CC12)[C@@]1(CO1)C3=O (some centres undefined) | -0.165 |
| C=CCN1Cc2ccccc2[C@@H]2OC(c3ccc(OCCCO)cc3)=N[C@]2(CC=C)C1=O | 1.57 |
| Cc1ccc(NN2C(C(O)c3c(F)cccc3Cl)C=CC3C(=O)N(C4CCCCC4)C(=O)C32)cc1 (centres undefined) | -0.413 |
| CCCCC(CC)C(O)C1C=CC2C(=O)N(c3ccccc3)C(=O)C2N1Nc1ccc(C#N)cc1 (centres undefined) | 0.208 |
| NC(=O)[C@H]1[C@@H]2C(=O)O[C@@H](c3ccccc3)[C@@H](c3ccccc3)N2[C@@H](c2ccc(OCCO)cc2)[C@]12C(=O)Nc1ccc(C#CCCO)cc12 | 0.35 |
| CCC1=C2CN(Cc3ccccc3)[C@@H](C(=O)Cc3ccccc3)C2C=CCC1 (some centres undefined) | 0.0052 |
| [N-]=[N+]=Nc1ccccc1C[C@]1(C(=O)NCC(O)CO)COC(c2ccc(OCCCO)cc2)=N1 (some centres undefined) | -0.483 |
| CCCC=C(CCC)[C@@H](NP(=O)(c1ccccc1)c1ccccc1)c1ccc(-c2ccccc2)cc1 | -0.0567 |
| CCOC(=O)C[C@H]1[C@H](OC(=O)c2ccc(C(=O)c3ccccc3)cc2)[C@@H](NC(=O)c2ccc(-c3ccccc3)cc2)c2cc(OCCCO)ccc2N1C(=O)Cc1ccc(OC)cc1 | -0.205 |
| CO[C@H]1O[C@H](CO)[C@@H](OC(=O)CCc2ccccc2)[C@@H]2OC(=O)[C@@H](Cc3ccccc3)C/C=C/C[C@H](Cc3ccccc3)C(=O)O[C@@H]12 | 1.31 |
| CCOC(=O)C1=C[C@@H](c2ccccc2)N(S(=O)(=O)c2ccc(C)cc2)[C@H]1c1ccc(OC)cc1 | 0.217 |
| [N-]=[N+]=Nc1ccccc1C[C@]1(C(=O)NCCN2CCOCC2)COC(c2ccc(OCCCO)cc2)=N1 | 1.04 |
| COc1ccc([Si](C)(C)[C@H]2[C@H](CC(=O)N3Cc4ccccc4C[C@H]3CO)O[C@@]3(C(=O)N(Cc4ccc(N5CCOC5=O)cc4)c4ccccc43)[C@@H]2C)cc1 | 1.39 |
